# Source: PubChem BioAssay AID588475 (Sanford-Burnham Center for Chemical Genomics, 2011)
# The whole screen tested about 350,000 compounds, of which about 2,100 (0.6%) were called active. The full list was thinned out, with actives kept by preference. A number with no mark means an inactive call.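 The calls were made as follows: active = inhibition of the ligand-induced calcium signal above about 50% at the single tested concentration (limit read from the data); inactive = the rest.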
# Test: antagonists of CRF-BP/CRF-R2 complex, primary screen, cell-based, HEK293, calcium dye fluorescence, uHTS (AID 588475)
# Conditions: CRF-induced calcium fluorescence, at 11.8 µM, active compounds read high
row,SMILES,inhibition
1,CCCCCn1c(=O)c(C(=O)NCc2ccccc2)c(O)c2ccccc21,3.02%
2,CCCCn1c(=O)c(C(=O)Nc2ccccc2Cl)c(O)c2ccccc21,-17.9%
3,O=c1c2ccccc2nc(-c2ccc(Cl)cc2Cl)n1-c1ccncc1,13.6%
4,CCCCCn1c(=O)c(C(=O)Nc2c(C)n(C)n(-c3ccccc3)c2=O)c(O)c2ccccc21,56.7% (active)
5,O=C(COc1ccc2ccccc2c1)N1CCN(Cc2ccncc2)CC1,-1.35%
